Experimental data: PubChem BioAssay
Active and inactive are the calls of the source.

Legend:
[1] = system: Human papillomavirus type 1a protein E7 (residues 44-93); assay: small molecules binding HPV E7 44-93 – biochemical, small-molecule microarray, residues 44-93, 635 nm fluorescence, primary screen (AID 1108); settings: fluorescence 635 nm, higher = more signal;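 also: E7 fragment applied at 1 µg/mL in TBST for 1 h at 4 C; score combines spot fluorescence with its signal to noise ratio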
[2] = hepatitis C replication reporter changes, two-sided – Huh7 cells, luciferase reporter, HCV replication inhibitor project, primary screen (AID 1109); settings: Huh7 HCV replicon luciferase reporter, 48 h; higher = more signal;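 also: huh7 hepatoma cells harbouring a luciferase neomycin HCV replicon reporter; luciferase luminescence as measure of HCV replicon replication; test concentration not given here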
[3] = biological target: Left-right determination factor 2 (Homo sapiens) (UniProt O00292); assay: small molecules binding LEFTY2 protein – biochemical, small-molecule microarray, 635 nm fluorescence scan, primary screen (AID 1110); settings: higher = more signal
[4] = biological target: Calmodulin-1 (Homo sapiens) (UniProt P0DP23); assay: small molecules binding calmodulin-1 with EGTA – biochemical, small-molecule microarray, Cy5-labelled CALM1, profiling panel (AID 1111); settings: Cy5-CALM1 binding fluorescence, higher = more signal;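 also: labelled calmodulin applied in Tris saline Tween buffer holding calcium plus EGTA and DTT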
[5] = biological target: Calmodulin-1 (Homo sapiens) (UniProt P0DP23); assay: small molecules binding Ca-loaded calmodulin-1 – biochemical, small-molecule microarray, Cy5-labelled CALM1, plus calcium, artefact control for SMM control-protein annotation, profiling panel (AID 1112); settings: Cy5-CALM1 binding fluorescence, higher = more signal;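 also: score merges spot fluorescence with signal to noise from triplicate slides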
[6] = probe aWnt5a binding to arrayed compounds – biochemical, biotinylated probe, 635/667 nm fluorescence, primary screen (AID 1113); settings: small-molecule microarray, higher = more signal;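 also: score merges 667 nm fluorescence intensity with signal-to-noise per printed feature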
[7] = probe aShh binding to arrayed compounds – biochemical, biotinylated probe, 635/667 nm fluorescence, primary screen (AID 1114); settings: small-molecule microarray, higher = more signal;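 also: probe is biotin-labelled aShh protein from a stem cell growth factor screen; measures binding of labelled protein to compounds printed on the slide; score merges feature fluorescence at 667 nm with signal-to-noise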
[8] = probe aNog binding to arrayed compounds – biochemical, biotinylated probe, 635/667 nm fluorescence, primary screen (AID 1115); settings: small-molecule microarray, higher = more signal;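 also: probe is biotinylated aNog protein used at 0.15 µg/mL for 1 h at 4 C; z-score combines 667 nm fluorescence of each spot with its signal to noise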
[9] = biological target: Torsin-1A-interacting protein 1 (Homo sapiens) (UniProt Q5JTV8); assay: compound microarray binding of lysate hLAP1 – cell lysate, small-molecule microarray, COS7 lysate, 635/667 nm fluorescence, primary screen (AID 1116); settings: 635 nm fluorescence, higher = more signal
[10] = biological target: Alpha-bungarotoxin (Bungarus multicinctus) (UniProt P60615); assay: compounds binding labelled alpha-BTX control protein – biochemical, small-molecule microarray, Alexa647 label, 635/667 nm fluorescence, artefact control for SMM control protein annotation, profiling panel (AID 1117); settings: alpha-BTX-A647 binding fluorescence, higher = more signal
Albumin (Bos taurus) = Albumin (Bos taurus) (UniProt P02769); assay: compounds binding labelled BSA control protein – biochemical, small-molecule microarray, Alexa647 label, 635/667 nm fluorescence, artefact control for SMM control protein annotation, profiling panel (AID 1118); settings: BSA-A647 binding, fluorescence 635 nm, higher = more signal;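 also: score merges 667 nm emission intensity and signal-to-noise per printed compound spot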
[11] = probe aXIP binding to arrayed compounds – biochemical, NeuroSMM set, 635/667 nm fluorescence, primary screen (AID 1119); settings: small-molecule microarray, higher = more signal, called active from +8 up or from −8 down;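 also: probe is the protein aXip251-270 applied at 1 µg/mL to compound-printed slides; binding of probe to printed compounds measured as 667 nm fluorescence plus signal to noise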
[12] = probe aNOTCH3 binding on compound microarray – biochemical, small-molecule microarray, 635/667 nm fluorescence, primary screen (AID 1120); settings: higher = more signal;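 also: probe is a biotin-tagged antibody raised against NOTCH3 rather than NOTCH3 protein; score merges spot fluorescence near 667 nm with spot signal to noise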
[13] = probe aNOTCH2 binding on compound microarray – biochemical, small-molecule microarray, 635/667 nm fluorescence, primary screen (AID 1121); settings: higher = more signal;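 also: score merges feature fluorescence read at 667 nm with its signal to noise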
[14] = biological target: Carbonic anhydrase 2 (Homo sapiens) (UniProt P00918); assay: compounds binding carbonic anhydrase 2 – biochemical, small-molecule microarray, Alexa647-labelled CAII, profiling panel (AID 1122); settings: CAII-A647 binding fluorescence, higher = more signal
[15] = COS7 lysate on small-molecule microarray, probe aHis, 635 nm (AID 1123); settings: COS7 cell lysate, fluorescence, higher = more signal;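 also: z-score combines 667nm fluorescence intensity with signal-to-noise per printed compound spot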
[16] = probe aLAP1 signal on lysate-treated microarray – cell lysate, small-molecule microarray, COS7 lysate, primary screen (AID 1124); settings: probe aLAP1, fluorescence, higher = more signal;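 also: lysate comes from COS7 cells expressing LAP1 and is applied at 0.3 µg/mL; score merges spot fluorescence near 667 nm with signal-to-noise over triplicate slides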
Sam68 (KHDRBS1) = assay: compounds binding KHDRBS1 protein – biochemical, small-molecule microarray, 635 nm fluorescence, primary screen (AID 1125); settings: higher = more signal;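 also: score merges 667 nm channel intensity with signal to noise over triplicate slides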
[17] = system: Chordin-like protein 2 (CHRDL2); assay: compounds binding chordin-like 2 – biochemical, small-molecule microarray, 635 nm fluorescence, primary screen (AID 1126); settings: fluorescence 635 nm, higher = more signal;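 also: printed compound slides probed with Chrdl2 protein at 4 µg/mL for 1 h at 4 C; score merges 667 nm emission intensity with signal to noise over three replicate slides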
[18] = biological target: Concanavalin-A (Canavalia ensiformis) (UniProt P02866); assay: compounds binding concanavalin A lectin – biochemical, small-molecule microarray, Alexa647 label, 635 nm, artefact control for SMM control protein annotation, primary screen (AID 1127); settings: ConA-A647 binding fluorescence, higher = more signal;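 also: z combines 667 nm emission intensity with signal-to-noise across three replicate slides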
Sequence of Concanavalin-A (Canavalia ensiformis) (P02866 whole entry, looked up): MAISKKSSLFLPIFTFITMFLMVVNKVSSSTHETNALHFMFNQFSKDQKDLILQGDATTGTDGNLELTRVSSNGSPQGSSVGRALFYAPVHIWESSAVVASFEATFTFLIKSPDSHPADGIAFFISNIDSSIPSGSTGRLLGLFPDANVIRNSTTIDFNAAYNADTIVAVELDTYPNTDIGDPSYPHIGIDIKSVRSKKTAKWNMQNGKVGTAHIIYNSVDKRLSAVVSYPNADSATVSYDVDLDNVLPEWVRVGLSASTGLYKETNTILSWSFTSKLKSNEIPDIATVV

Sequence of Alpha-bungarotoxin (Bungarus multicinctus) (P60615 whole entry, looked up): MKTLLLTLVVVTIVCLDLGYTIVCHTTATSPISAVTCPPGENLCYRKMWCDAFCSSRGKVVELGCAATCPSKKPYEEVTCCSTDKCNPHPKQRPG
Sequence of Left-right determination factor 2 (Homo sapiens) (O00292 whole entry, looked up): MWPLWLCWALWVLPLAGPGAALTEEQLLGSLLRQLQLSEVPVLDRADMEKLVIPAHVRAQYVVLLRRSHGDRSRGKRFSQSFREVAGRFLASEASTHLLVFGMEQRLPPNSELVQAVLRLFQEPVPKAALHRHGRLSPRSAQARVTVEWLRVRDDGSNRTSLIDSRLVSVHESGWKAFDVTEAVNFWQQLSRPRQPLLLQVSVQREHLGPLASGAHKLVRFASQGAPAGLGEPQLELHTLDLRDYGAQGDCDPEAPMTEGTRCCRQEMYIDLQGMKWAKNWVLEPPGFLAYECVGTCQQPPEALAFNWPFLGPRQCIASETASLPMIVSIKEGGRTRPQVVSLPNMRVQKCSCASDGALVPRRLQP
Sequence of Albumin (Bos taurus) (P02769 whole entry, looked up): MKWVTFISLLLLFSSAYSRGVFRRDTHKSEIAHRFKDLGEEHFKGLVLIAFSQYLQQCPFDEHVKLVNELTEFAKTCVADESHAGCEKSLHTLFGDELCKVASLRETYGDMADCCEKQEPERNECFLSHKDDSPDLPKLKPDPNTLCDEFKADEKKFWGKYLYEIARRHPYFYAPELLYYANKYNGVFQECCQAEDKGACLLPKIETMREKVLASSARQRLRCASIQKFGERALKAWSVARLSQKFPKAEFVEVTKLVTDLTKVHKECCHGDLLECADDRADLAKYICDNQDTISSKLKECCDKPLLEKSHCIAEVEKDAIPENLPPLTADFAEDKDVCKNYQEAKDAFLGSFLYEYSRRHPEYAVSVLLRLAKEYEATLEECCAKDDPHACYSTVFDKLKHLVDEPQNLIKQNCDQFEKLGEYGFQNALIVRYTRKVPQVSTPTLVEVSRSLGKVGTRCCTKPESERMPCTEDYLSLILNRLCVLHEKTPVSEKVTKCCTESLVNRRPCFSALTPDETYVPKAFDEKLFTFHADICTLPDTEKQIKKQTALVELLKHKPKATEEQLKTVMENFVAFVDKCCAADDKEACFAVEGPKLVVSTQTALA
Sequence of Torsin-1A-interacting protein 1 (Homo sapiens) (Q5JTV8 whole entry, looked up): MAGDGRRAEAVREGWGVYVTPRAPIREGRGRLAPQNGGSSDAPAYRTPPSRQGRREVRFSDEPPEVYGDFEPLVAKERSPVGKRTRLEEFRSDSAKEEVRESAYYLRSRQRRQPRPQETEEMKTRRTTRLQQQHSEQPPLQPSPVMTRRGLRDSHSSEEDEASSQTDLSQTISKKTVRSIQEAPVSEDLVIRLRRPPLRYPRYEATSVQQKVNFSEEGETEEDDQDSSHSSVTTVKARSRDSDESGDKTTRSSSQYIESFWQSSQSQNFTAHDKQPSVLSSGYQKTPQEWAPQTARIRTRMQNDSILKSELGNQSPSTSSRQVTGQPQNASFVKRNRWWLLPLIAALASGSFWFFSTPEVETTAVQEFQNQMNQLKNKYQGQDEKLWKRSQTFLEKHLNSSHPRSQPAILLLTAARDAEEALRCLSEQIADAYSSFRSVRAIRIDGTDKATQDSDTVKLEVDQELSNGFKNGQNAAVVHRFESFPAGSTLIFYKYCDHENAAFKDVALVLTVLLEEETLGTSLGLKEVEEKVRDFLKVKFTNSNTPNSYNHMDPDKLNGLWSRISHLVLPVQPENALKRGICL

Structure (SMILES)	composite z-score [1]	z-score [2]	composite z-score [3]	composite z-score [4]	composite z-score [5]	composite z-score [6]	composite z-score [7]	composite z-score [8]	composite z-score [9]	composite z-score [10]	composite z-score (Albumin (Bos taurus))	composite Z-score [11]	composite z-score [12]	composite z-score [13]	composite z-score [14]	composite z-score [15]	composite z-score [16]	composite z-score (Sam68 (KHDRBS1))	composite z-score [17]	composite z-score [18]
COC(=O)c1nc2oc1CC[C@@H](CO)NC(=O)N(C)Cc1cnnn1C[C@H](Cc1ccccc1)NC2=O	-0.367	-0.421	-1.07	-0.677	-0.319	-0.159	-0.0035	-0.321	0.122	1.25	0.771	0.15 (inactive)	-0.182	-0.167	0.853	0.205	0.321	-0.0671	-0.873	-0.343
C=CCC(OC(C)=O)[C@@H]1[C@@H](N(Cc2cc3ccccc3o2)C(=O)c2ccc(C)cc2)c2cc(OCCCO)ccc2N1C(=O)Cc1ccc(OC)cc1 (stereo not given in full)	-0.098	-0.169	-0.0667	-0.254	-0.583	0.0317	0.136	-0.318	-0.0471	0.203	-0.204	0.264 (inactive)	-0.176	-0.0811	-0.119	0.59	0.128	0.0262	0.172	0.217
COc1ccc([Si](C)(C)[C@@H]2[C@@H](CCO)O[C@]3(C(=O)N(Cc4ccc(N5CCCCC5=O)cc4)c4ccccc43)[C@H]2C)cc1	-0.0334	-5.11	0.216	0.121	0.188	-0.0758	0.191	0.0989	0.467	0.0967	0.116	0.385 (inactive)	0.033	-0.0515	0.304	0.828	0.503	1.31	0.507	1.12
C=CC[C@]1(C(=O)O)COC(c2ccc(OCCCO)cc2)=N1	0.549	0.183	0.268	0.0295	0.47	-0.0203	-0.138	-0.419	-0.0942	0.291	0.157	0.0512 (inactive)	-0.0967	-0.222	0.969	1.14	0.308	0.343	0.422	-0.427
C=CC1c2cc(O)c(OC)cc2CCN1Cc1cc2c(cc1Br)OCO2 (stereo not given)	-0.483	-2.93	0.15	-0.941	-1.24	-0.1	0.199	0.2	1.69	0.271	-0.956	0.577 (inactive)	-0.0152	-0.0891	0.823	1.99	1.25	0.342	0.775	0.142
